Screening results (PubChem)
T cruzi growth-1 = T. cruzi intracellular proliferation inhibitors, primary screen, cell-based, beta-gal Tulahuen parasites, NIH3T3 host, luminescence | 77,000 compounds, 5.9% hits | T. cruzi beta-gal in NIH3T3, GalScreen luminescence, 90 h | inhibition, % at 8.34 µM;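 active = mean inhibition above about 93%, with at least 55% of replicates each passing it, limit read from the data, passing the limit was not always enough; inconclusive = only one of those two conditions holds; inactive = neither condition holds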
C diff HTS = C. difficile growth inhibitors, primary screen, HTS; Clostridium difficile clinical isolate growth, OD600, 24 h; stronger effect = lower value; growth activity, negative = inhibition, % at 16 µg/mL (by protocol); 86,000 compounds, 0.25% hits; AID 1259249, 2017;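 active = mean growth activity at or below -80% and every replicate also at or below -80%; inconclusive = mean at or below -80% but some replicate above -80%; inactive = mean growth activity above -80%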;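 also: 0% = DMSO wells and -100% = levofloxacin 16 µg/mL wells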
T cruzi growth-2 = T. cruzi intracellular proliferation inhibitors, confirmation, cell-based, NIH3T3 host, beta-gal parasite, luminescence, cherry-pick; shares compounds with T cruzi growth-1; T. cruzi beta-gal in NIH3T3, GalScreen luminescence, 90 h; inhibition, % at 8.35 µM; 5,600 compounds, 72% hits; AID 651739, 2012;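 active = mean replicate inhibition above about 95% and at least 55% of replicates individually reaching it, limit read from the data; inconclusive = only one of the two criteria is met; inactive = neither criterion is met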
T cruzi growth-3 = inhibitors of intracellular T. cruzi replication, confirmation, NIH3T3 host cells, beta-gal parasites, cherry-pick, set 2 | shares compounds with T cruzi growth-1 | T. cruzi beta-gal in NIH3T3, GalScreen luminescence, 90 h | inhibition, % at 2.09 µM | 5,600 compounds, 21% hits | AID 651740, 2012;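 active = mean inhibition above about 95%, with at least 55% of replicates also reaching it, limit read from the data; inconclusive = meets just one of the two conditions; inactive = meets neither condition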;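 also: plate controls were neutral control median for no effect and positive control median for full effect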
3T3 cytotox = cytotoxicity in mouse NIH/3T3 fibroblasts, confirmation, cytotoxicity control for T. cruzi proliferation inhibitor project, cell-based, cherry-pick, single point. shares compounds with T cruzi growth-1. NIH/3T3 viability, CellTiter-Glo ATP luminescence, 90 h. cytotoxicity (signal decrease), % at 8.35 µM. 5,600 compounds, 14% hits. AID 651742, 2012;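 active = mean signal decrease across replicates above about 35% based on untreated-well scatter, with enough replicates individually passing, limit read from the data; inconclusive = no rule stated though some were filed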;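 also: 0% = median of neutral control wells and 100% = median of positive control wells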
NIH3T3 tox 2 = NIH/3T3 fibroblast cytotoxicity, confirmation, cytotoxicity control, cell-based, cherry-pick, single point, set 2; 5,600 compounds, 56% hits; inhibition, % at 24.9 µM; NIH/3T3 viability, CellTiter-Glo ATP luminescence, 90 h; shares compounds with T cruzi growth-1;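 active = mean loss of cell viability signal at or above a set limit, and enough replicates individually reaching it; inconclusive = meets only the mean limit or only the replicate share; inactive = meets neither condition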;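 also: 0% = median of neutral control wells and 100% = median of positive control wells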
Numbers without * were called inactive; ? = inconclusive; · = no result shown. Many of the other results were omitted from the sample, so hits are more common in it than they were.

SMILES	T cruzi growth-1	C diff HTS	T cruzi growth-2	T cruzi growth-3	3T3 cytotox	NIH3T3 tox 2
CNC(=O)C[C@H]1CC[C@H]2[C@@H](COC[C@H](O)CN2Cc2ccccc2F)O1	·	1	·	·	·	·
C[C@H](CO)N1C[C@H](C)[C@@H](CN(C)C(=O)Nc2ccc(F)cc2)Oc2cc(-c3ccc(F)cc3)ccc2S1(=O)=O	118*	·	96*	46	44*	46*
C[C@@H]1CCCCO[C@@H](CN(C)S(=O)(=O)c2cccs2)[C@@H](C)CN([C@H](C)CO)C(=O)c2cc(NS(=O)(=O)c3ccc(F)cc3)ccc2O1	10	-5	·	·	·	·
O=C(C[C@@H]1CC[C@H]2[C@@H](COC[C@@H](O)CN2C(=O)Nc2ccc(Cl)c(Cl)c2)O1)NCc1ccc(F)cc1	-34	-28	·	·	·	·
C[C@@H]1CCCCO[C@@H](CN(C)C(=O)c2ccncc2)[C@H](C)CN([C@H](C)CO)C(=O)c2cc(NC(=O)Cc3ccccc3)ccc2O1	66	3	·	·	·	·
CCC(=O)N1CCCCN2[C@@H](CO)[C@@H](c3ccc(C#Cc4ccccc4F)cc3)[C@@H]2C1	113*	3	102*	65	10	103*
Cc1cccc(-c2ccc([C@@H]3[C@H]4CN(S(=O)(=O)c5cccs5)CCCCN4[C@H]3CO)cc2)c1	98*	1	107*	75	25	60*
C[C@H](CO)N1C[C@H](C)[C@H](CN(C)Cc2ccccc2F)Oc2cc(C3=CCCC3)ccc2S1(=O)=O	76	-2	·	·	·	·
COc1ccc(NC(=O)Nc2ccc3c(c2)C(=O)N([C@@H](C)CO)C[C@@H](C)[C@H](CN(C)S(=O)(=O)c2c(C)noc2C)OCCCC[C@@H](C)O3)cc1	-70	-2	·	·	·	·
O=C(C[C@H]1CC[C@H]2[C@@H](COC[C@@H](O)CN2S(=O)(=O)c2ccc(Cl)cc2)O1)N[C@H]1CCN(Cc2ccccc2)C1	93	·	·	·	·	·
CNC(=O)C[C@H]1CC[C@@H]2[C@H](COc3ccc(NC(=O)C4CCCCC4)cc3C(=O)N2C)O1	6	-1	·	·	·	·
Cc1ccc(S(=O)(=O)N(C)C[C@@H]2OCCCC[C@@H](C)Oc3ccc(NS(=O)(=O)c4ccc(Cl)cc4)cc3C(=O)N([C@@H](C)CO)C[C@H]2C)cc1	82	5	·	·	·	·
C[C@@H]1CN([C@H](C)CO)S(=O)(=O)c2ccc(-c3ccccc3F)cc2O[C@@H]1CN(C)C	49	-1	·	·	·	·
C[C@@H]1CCCCO[C@@H](CN(C)Cc2ccncc2)[C@@H](C)CN([C@@H](C)CO)C(=O)c2cc(NS(=O)(=O)c3ccccc3)ccc2O1	-89	-1	·	·	·	·
COc1ccc(S(=O)(=O)N(C)C[C@H]2OCCCC[C@H](C)Oc3ccc(NS(=O)(=O)c4cn(C)cn4)cc3C(=O)N([C@@H](C)CO)C[C@@H]2C)cc1	61	-5	·	·	·	·
CC=Cc1ccc2n(c1=O)C[C@H]1[C@H](CO)[C@@H](C(=O)N3CCc4ccccc4C3)[C@@H]2N1CCC (mixture of isomers)	103*	-1	77	6	-20	12
COc1ccc(NC(=O)N(C)C[C@@H]2Oc3ccc(NS(=O)(=O)c4ccc(C)cc4)cc3C(=O)N([C@H](C)CO)C[C@@H]2C)cc1	18	·	·	·	·	·
C[C@H](CO)N1C[C@H](C)[C@H](CN(C)Cc2ccc(C(=O)Nc3ccccc3N)cc2)Oc2ccc(N(C)C)cc2CC1=O	72	-6	·	·	·	·
O=C(NC[C@H]1N[C@H](CO)[C@@H]1c1ccc(-c2ccccc2F)cc1)c1ccccc1	?	36	96*	11	2	105*
Cc1cccc(S(=O)(=O)N2C[C@@H]3[C@H](c4ccccc42)[C@H](CO)N3CC2CCCC2)c1	98*	35	104*	72	11	99*
C[C@@H]1CN([C@@H](C)CO)C(=O)c2cc(C#CC3CCCCC3)cnc2O[C@@H]1CN(C)S(=O)(=O)c1ccccc1	111*	-10	108*	56	25	94*
O=C(C[C@H]1CC[C@@H]2[C@H](COC[C@@H](O)CN2Cc2ccc(Cl)cc2)O1)NCc1ccccc1Cl	7	4	·	·	·	·
COc1ccc(NC(=O)Nc2ccc3c(c2)C(=O)N([C@H](C)CO)C[C@@H](C)[C@@H](CN(C)Cc2ccc(C(F)(F)F)cc2)OCCCC[C@H](C)O3)cc1	100*	6	85	108*	18	-4
CN1c2ccc(-c3cccc(C#N)c3)cc2[C@H]2[C@H](CCN2C(=O)C2CC2)[C@H]1CO	·	5	·	·	·	·
C[C@@H]1CN([C@H](C)CO)C(=O)c2cc(NC(=O)Nc3ccc4c(c3)OCO4)ccc2O[C@H]1CN(C)Cc1ccc2c(c1)OCO2	-16	-3	·	·	·	·
CN1c2ccc(-c3cccc(F)c3)cc2[C@@H]2[C@@H](CCN2C(=O)Cc2cccnc2)[C@@H]1CO	73	2	·	·	·	·
C[C@@H]1CN([C@@H](C)CO)C(=O)c2cc(NC(=O)Nc3cccc4ccccc34)ccc2O[C@@H]1CN(C)Cc1ccc(Oc2ccccc2)cc1	124*	11	99*	105*	29	27*
CCCC#Cc1ccc2c(c1)O[C@@H](CN(C)Cc1ccncc1)[C@@H](C)CN([C@H](C)CO)S2(=O)=O	114*	6	105*	90	32	-2
N#Cc1cccc(-c2ccc([C@H]3[C@@H](CO)N4CCCCN(C(=O)Nc5cccc(F)c5)C[C@@H]34)cc2)c1	123*	9	105*	89	4	-2
CO[C@@H]1CN(C)C(=O)c2ccc(NC(=O)C3CCCC3)cc2OC[C@@H](C)N(C)C[C@@H]1C	-5	·	·	·	·	·
